Sampled rows, rich in hits. Any-hit rate of the full collection: about 1.2%.
Six1-Eya2 blk: blocks human Six1 binding to Eya2 | activity change, % (test concentration not listed) | actives 0.56% (n = 360,000) | AID 651725 | AlphaScreen GST-Six1/His-Eya2 binding, biochemical; hits give low values
Target sequence (O00167 whole entry, looked up): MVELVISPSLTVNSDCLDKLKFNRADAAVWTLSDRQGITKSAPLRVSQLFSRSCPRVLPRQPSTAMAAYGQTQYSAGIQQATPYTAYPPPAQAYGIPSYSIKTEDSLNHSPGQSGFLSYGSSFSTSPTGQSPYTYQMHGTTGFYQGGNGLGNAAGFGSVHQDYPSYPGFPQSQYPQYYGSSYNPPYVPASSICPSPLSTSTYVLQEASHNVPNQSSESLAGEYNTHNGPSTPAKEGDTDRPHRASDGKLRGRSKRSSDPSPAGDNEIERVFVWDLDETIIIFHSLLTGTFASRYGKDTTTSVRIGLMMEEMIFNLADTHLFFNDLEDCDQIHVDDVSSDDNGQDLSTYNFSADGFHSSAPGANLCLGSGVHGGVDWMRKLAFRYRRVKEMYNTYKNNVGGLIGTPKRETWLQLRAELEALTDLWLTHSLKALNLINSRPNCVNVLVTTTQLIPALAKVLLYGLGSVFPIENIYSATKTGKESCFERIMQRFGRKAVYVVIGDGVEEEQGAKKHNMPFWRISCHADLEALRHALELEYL
Target sequence (Q15475 whole entry, looked up): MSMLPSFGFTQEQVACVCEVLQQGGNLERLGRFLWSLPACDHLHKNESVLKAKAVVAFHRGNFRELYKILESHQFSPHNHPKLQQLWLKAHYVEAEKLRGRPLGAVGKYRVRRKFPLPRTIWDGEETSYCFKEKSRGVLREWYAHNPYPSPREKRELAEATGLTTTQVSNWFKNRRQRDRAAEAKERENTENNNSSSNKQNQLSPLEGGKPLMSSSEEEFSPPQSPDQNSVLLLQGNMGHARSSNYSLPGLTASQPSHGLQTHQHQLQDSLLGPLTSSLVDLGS
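GST-Six1 + His-Eya2 (5X stock: 250/500 nM); Tris pH 8.0, 300 mM NaCl, 0.05% BSA, 0.02% Tween 20; GSH donor/Ni acceptor beads; 1 h 37 °C dark; AlphaScreen readout.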
CCT chaperon mod: cytosolic chaperonin activity modulation; activity change, % (no concentration beside the values), hits read low; actives 0.3% (n = 360,000); purified chaperonin ATPase assay, HTRF ADP detection, 30 min; AID 651819; in the data active = activity change below about -30%
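ATPase activity: ADP formed was measured by HTRF Transcreener (665/615 nm ratio) after 30 min at 37 deg C with 10 uM ATP. Compounds screened at one 76 uM concentration against 40 or 20 nM TRiC in Tris pH 7.4/KCl/MgCl2/DTT buffer.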
Akt phos inh: inhibitors of Akt phosphorylation | activity change, % for hits at 50 µM | actives 0.32% (n = 360,000) | Neuro2A IGF-stimulated pAkt S473 HTRF, 20 min; hits give low values; in the data active = activity change below about -80%; inconclusive = mostly about -51% to -80%
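Neuro2A cells (4,500/well, DMEM with 0.5% FBS) were treated with compound at a single 50 µM final concentration, stimulated with 6 nM IGF for 20 min at 37 °C, and lysed. Phospho-Akt Ser473 was read by HTRF as 665/615 ratio ×10^4.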
CtBP-E1A blk: inhibitors of CtBP/E1A interaction | AlphaScreen GST-E1A/His-CtBP binding, 1536-well; hits give low values | activity change, % (no concentration beside the values) | actives 0.49% (n = 340,000)
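In 5 uL wells, 23 nL compound meets equimolar GST-E1A and His-CtBP (5X stock 125 nM each) for 2 h, 37 °C. Beads (5X, 50 ug/mL) then 1 h, 37 °C, dark.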
* = called active by the depositor; i = inactive; ? = inconclusive; . = not tested or not shown. Rule as the data show it, unless noted: active = activity change below about -65%; inconclusive = mostly about -30% to -63%; inactive = weaker than that. % is scaled to controls: 0 for no effect and ±100 for the full control effect.

SMILES	Six1-Eya2 blk	CCT chaperon mod	Akt phos inh	CtBP-E1A blk
CSc1c(CC(=O)Nc2ccc(F)cc2)n(Cc2ccccc2)c2ccccc12	5	-4	i	-1
CCOC(=O)C1(Cc2ccccc2C)CCCN(C(=O)c2ccoc2)C1 (stereo not given)	0	-2	i	-10
Cc1cccc(N(O)C(=O)Nc2cccc(Cl)c2)c1	9	-10	i	10
COC(=O)c1[nH]c2ccc(C)cc2c1NS(=O)(=O)c1ccc(F)cc1	1	-1	-119%*	4
O=Cc1ccc(N2CCCCCC2)cc1	14	0	-128%*	10
Fc1ccc(COc2cccc3cccnc23)cc1	5	-1	i	22
COc1ccc(N(CC(=O)N/N=C/c2ccco2)S(=O)(=O)c2ccccc2)cc1Cl	10	0	i	-8
Cc1c(Cl)cccc1NCC(=O)Nc1ccc(Cl)cc1F	7	0	i	1
O=C(COC(=O)c1ccc[nH]c1=O)NC1CCCCC1	20	1	i	8
COc1ccc(Cl)cc1S(=O)(=O)NC(C)C(=O)NCc1ccccn1 (stereo not given)	-18	-1	i	6
COc1cccc(NC(=O)CN(C)C(C)C(=O)N2CCCCC2)c1 (stereo not given)	-10	-2	i	-23
Cc1ccc(S(=O)(=O)Nc2cc(Cl)c(O)c3ncccc23)cc1	-90*	0	i	-89*
CCC(C)NC(=O)c1ccccc1NC(=O)Nc1ccccc1 (stereo not given)	1	1	i	4
COc1ccc(-c2ccc(C(=O)NCc3ccc(N(C)C)cc3)c3occc23)c(C)c1	-65*	-3	i	-66*
O=C1C2C3C=CC(CC3)C2C(=O)N1c1ccc(F)cc1 (stereo not given)	15	1	i	9
CCN(CC)S(=O)(=O)c1ccc(NC(=O)CC(NC(C)=O)c2ccccc2)cc1 (stereo not given)	25	2	i	0
COc1cccc(/C=C/C(=O)OCC(=O)Nc2cccc(S(=O)(=O)NC3=NCCCCC3)c2)c1	-17	1	i	-76*
CCOC(=O)c1c(C)nc(C)c(C(=O)OCC)c1-c1cccnc1	2	2	i	.
O=C(NC1CCCCC1)NC1CCN(CC(=O)N2CCOCC2)CC1	2	-2	-107%*	0
COC(=O)c1ccc(NC(=O)CSc2nn3c(=O)c(C)nnc3s2)cc1	-67*	-1	i	-93*
O=C(O)c1cnc(-c2ccccc2)nc1C(F)(F)F	5	-51*	i	2
COc1ccc(-c2nnc(NC(=O)C3CC3)o2)cc1	-15	1	i	-3
CN(C)c1ccc(N=Nc2ccccc2C(=O)OCC(=O)NC2CCCC2)cc1	-71*	-2	i	-66*
Cc1ccc([C@H]2C(C#N)=C(N)Oc3cc(C)oc(=O)c32)o1	0	0	i	0
S=C(NCc1ccco1)N/N=C/c1ccc(Cl)cc1	-11	-2	i	-9
SMILES	Six1-Eya2 blk	CCT chaperon mod	Akt phos inh	CtBP-E1A blk
Cc1nn(CC(=O)N2CCc3ccccc3C2)c(C)c1[N+](=O)[O-]	7	0	i	-23
COc1ccc(CC(N)c2csc(Nc3ncccn3)n2)cc1 (stereo not given)	-71*	-3	i	-80*
O=c1c2ccccc2sc2ccccc12	-9	-35*	i	?
CCOC(=O)c1cccc(C2=CC(=O)C[C@H](c3ccc(OC)c(OC)c3)C2)c1	-12	1	i	-5
Cc1cc(-c2ccccc2)nc(Nc2nc3c(C)cccc3c(=O)[nH]2)n1	-1	-1	i	0
COc1cc(/C=N/Nc2nn3cnnc3c3ccccc23)ccc1O	-89*	0	i	-89*
Cc1ccc(C)c(NC(=O)CN(C)C(=O)c2cc3ccccc3oc2=O)c1	1	0	i	6
COc1ccc(C(=O)O)c(OC)n1	-1	-1	i	-5
CN1C(=O)CC(N2CCN(C(=O)CN3CCCC3)CC2)C1=O (stereo not given)	5	1	i	4
Cc1noc(C)c1COc1ccccc1C(=O)N1CCN(S(=O)(=O)c2cccc([N+](=O)[O-])c2)CC1	-1	-57*	i	1
O=C(Oc1ccc(Cl)c2cccnc12)c1cccnc1	-93*	3	i	-82*
O=C(COc1ccccc1/C=C1\SC(=S)NC1=O)Nc1ccc(F)cc1	-30	-1	i	-85*
CCN1CCCC1CNC(=O)C(=O)NCCc1ccc(OC)c(OC)c1 (stereo not given)	1	-34*	i	6
Clc1ccc(C2Nc3cccc4cccc(c34)N2)cc1	-3	-56*	i	0
CC(C)OC(=O)CSc1nc2cc3c(cc2cc1C#N)OCO3	5	2	-97%*	-3
Cc1cc(C)c(NC(=O)COC(=O)c2cccc3c2C(=O)c2ccccc2C3=O)c(C)c1	?	0	i	?
O=C(OCc1nnc(-c2cccs2)o1)c1cccnc1Cl	-1	1	i	-7
COc1ccc(-c2noc(COC(=O)c3ccco3)n2)cc1OC	0	3	i	.
CCC1(C)CC(=O)N(c2ccc(C(=O)O)c(O)c2)C1=O (stereo not given)	17	-2	-114%*	-10
COc1ccccc1C(=O)NCc1ccccc1	3	1	-106%*	-2
CCOc1ccc(CCNC(=O)CCn2cccc2)cc1OCC	-6	-1	i	-2
Cc1cc(OCC(=O)NCCCN2CCOCC2)c2c(C)c(C)c(=O)oc2c1	-3	0	i	-2
Cc1ccc2cc(CN(C(=O)c3ccco3)c3ccccc3C)c(=O)[nH]c2c1	-2	-1	-112%*	-8
O=[N+]([O-])c1cc2c(cc1/C=N/n1c(-c3ccccc3)n[nH]c1=S)OCO2	-3	-3	i	?
COc1cccc(C(=O)N2CCN(C(=O)c3cccs3)CC2)c1OC	2	-3	-112%*	3
Cc1cc(C)n2cc(CSc3ncccc3C(=O)O)nc2n1	-1	2	-111%*	-2
NC(=O)c1nsc(C(=O)N(CC(=O)NC2CCCC2)Cc2ccc3c(c2)OCO3)c1N	11	0	i	.
COc1ccc(C)cc1S(=O)(=O)n1c([N+](=O)[O-])cnc1C	2	-79*	i	7
N#C/C(=C\c1cccc(OCC(=O)O)c1)c1nc2ccccc2[nH]1	-15	0	i	3
CCCn1c(SCC(=O)NCc2ccccc2)nnc1-c1ccncc1	-1	-2	-115%*	4

Assay outcomes: PubChem, National Center for Advancing Translational Sciences (NCATS)
